In PubChem BioAssay (NCATS):
“And” between values parts separate entries of the source, which are not always exact repeats. Equal values may be shown once. Records with an inconclusive call do not appear. The source made the active and inactive calls. Unless noted, calls follow the shape of the dose curve; as a rule, active = well fitted curve in the direction sought with a large enough effect; inconclusive = small, poorly fitted or top-dose-only effect, or another doubt; inactive = no such curve, though single readings can be large; an effect the other way counts as inactive or inconclusive.

assay: qHTS assay for small molecule agonists of the antioxidant response element (ARE) signaling pathway measured by Nrf2-dependant transcriptional activity - cell viability counter screen (AID 720653; active = well fitted curve in the direction sought with a large enough effect in the repeat runs; an effect the other way counts as inactive or inconclusive); settings: ARE-bla HepG2 viability, CellTiter-Glo ATP luminescence, 16 h; max response: active compounds read low
Outline: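 ARE-bla HepG2 cells (2,000/well) rested 5 hrs at 37C/5% CO2, then exposed to compounds in DMSO for 16 hrs. Viability was read in the same wells as intracellular ATP by luminescence, 30 min at room temperature after reagent addition.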
% is scaled to controls: 0 for no effect and ±100 for the full control effect.

Compound | max response
c1ccc2c(c1)[nH]c1ccccc12 | -11% (inactive) and -21.8% (inactive)
OCCNCCO | 2.63% (inactive) and -10.1% (inactive)
Nc1ccc(Cl)cc1Cl | -3.23% (inactive) and 2.15% (inactive)
CCC(C)c1ccccc1O (centres undefined) | 15.2% (inactive) and -6.24% (inactive) and -8.74% (inactive)
CC1=CC(C)(C)Nc2ccccc21 | 0.655% (inactive) and 4.88% (inactive)
CN(C)C=O | -6.03% (inactive) and 8.83% (inactive) and -4.93% (inactive)
Cc1ccc(N)c([N+](=O)[O-])c1 | -14.8% (inactive) and -1.11% (inactive)
CCCCOCCO | 4.17% (inactive) and -5.63% (inactive) and -2.53% (inactive)
CC(=O)OC/C=C(\C)CCC=C(C)C | -2.65% (inactive) and 12.5% (inactive)

assay: qHTS assay for cell viability of HEK293 cells (AID 743288); settings: ATP luminescence (CellTiter-Glo), 18 h; max response: active compounds read low; also: nearly all actives have a fitted effect of over 50% in size
Outline: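 Environmental chemicals tested in qHTS format against parental HEK293 cells; 18 h treatment, 37 C; read-out ATP luminescence (CellTiter-Glo), 30 min RT development.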

Compound | max response
CCCN(CCC)C(=O)SCC | -7.69% (inactive) and -8.5% (inactive)
COc1ccc2nc(N)sc2c1 | 3.97% (inactive) and -4.38% (inactive)
ClCCCl | -0.0928% (inactive) and -7.5% (inactive) and -2.25% (inactive)
CCC(O)OC(O)CC (centres undefined) | -2.73% (inactive) [middle of 4 runs]
C=Cc1ccccc1Cl | 6.21% (inactive)
c1ccc2c(c1)c1cccc3ccc4cccc2c4c31 | 0.963% (inactive) and -16.2% (inactive)
Cc1cccc([N+](=O)[O-])c1C | -3.29% (inactive) and 4.27% (inactive)
CCCCCCCCO | 3.94% (inactive) and -5.81% (inactive) and -6.7% (inactive)
CC(C)=CCCC(C)CCO (centres undefined) | 0.805% (inactive) and -8.34% (inactive)
O=[N+]([O-])c1cccc(Cl)c1Cl | -3.06% (inactive) and -4.76% (inactive)
CCO[Si](CCCN)(OCC)OCC | -4.38% (inactive) and -9.06% (inactive)
Clc1cc(Cl)c(Cl)cc1Cl | 3.48% (inactive) and -4.31% (inactive)
CCO | 8.81% (inactive)
Clc1cc(Cl)c(Cl)c(Cl)c1Cl | -16.4% (inactive) and -15.3% (inactive)
CCCCC(CC)CN (centres undefined) | 2.8% (inactive) and -10% (inactive)
O=NO | 0.172% (inactive) and -0.275% (inactive)
c1ccc2c(c1)[nH]c1ccccc12 | -7.42% (inactive) and -16.3% (inactive)
OCCNCCO | 2.85% (inactive) and -11.3% (inactive)
Nc1ccc(Cl)cc1Cl | 1.15% (inactive) and -5.99% (inactive)
CCC(C)c1ccccc1O (centres undefined) | 12.6% (inactive) and 1.15% (inactive) and -2.8% (inactive)
CC1=CC(C)(C)Nc2ccccc21 | -4.28% (inactive) and -1.89% (inactive)
CN(C)C=O | -10.8% (inactive) and 1.33% (inactive) and 0.809% (inactive)
Cc1ccc(N)c([N+](=O)[O-])c1 | -10.6% (inactive) and -7.86% (inactive)
CCCCOCCO | 4.48% (inactive) and -11.2% (inactive) and -7.95% (inactive)
CC(=O)OC/C=C(\C)CCC=C(C)C | -10.3% (inactive) and 5.2% (inactive)
